Results from PubChem BioAssay AID2391 (Southern Research Specialized Biocontainment Screening …, 2010).
Among all 310,000 compounds or so, about 410 (0.13%) were called active. About 2% were inconclusive and are not listed. How the calls were made is not given here. Only a sample is shown. Measured potencies and affinities stand elsewhere.

Assay: inhibition of RSV-induced cytopathic effect – HEp-2 cells, primary 10 µM value included (AID 2391)
Details: at 10 µM, active compounds read high

CPE inhibition, inactive:
Cc1ccc2nc(SCc3cn4cccnc4n3)[nH]c2c1 0.92%
CC(C(=O)Nc1cccc([N+](=O)[O-])c1)n1nnc2ccccc21 (stereo not given) -0.02%
CCC1Sc2ccc(S(=O)(=O)CCC(=O)Nc3c(Cl)cc(OC)cc3OC)cc2NC1=O (stereo not given) 12.2%
Cc1ccc(N2CCN(C(=O)NC3CCCCC3)CC2C)cc1 (stereo not given) 3.66%
COc1ccc(NC(=O)NCCCN2CCN(c3ccccc3F)CC2)cc1 -2.01%
CCOc1ccc(C(=O)CN2C(=O)NC3(CCCCCC3)C2=O)cc1 1.63%
COc1cc2c(cc1OC)C(C)N(C(=O)/C=C/c1cc(OC)c(OC)c(OC)c1)CC2 (stereo not given) 1.08%
COc1cc2c(cc1OC)C(C)N(C(=O)c1ccc(C)o1)CC2 (stereo not given) 3.08%
COc1cc2c(cc1OC)C(C)N(C(C)=O)CC2 (stereo not given) -1.08%
COc1cc2c(cc1OC)C(C)N(C(=O)c1ccc(Br)o1)CC2 (stereo not given) 4.76%
Cc1ccc(NC(=O)c2c(F)cccc2Cl)cc1S(=O)(=O)N1CCOCC1 2.31%
CCOc1ccc(NC(=O)CC2C(=O)N(c3ccccc3)C(=O)N2Cc2ccccn2)cc1 (stereo not given) 3.73%
CCOc1ccc(NC(=O)CC2C(=O)N(c3ccccc3)C(=S)N2Cc2ccccn2)cc1 (stereo not given) 7.95%
CCOc1ccc(NC(=O)CC2C(=O)N(c3ccc(OC)cc3)C(=S)N2Cc2ccccn2)cc1 (stereo not given) -1.46%
COc1ccc(N2C(=O)C(CC(=O)Nc3ccccc3)N(Cc3ccccn3)C2=S)cc1 (stereo not given) 4.08%
CCCCCc1cc(=O)oc2c(C(CCN3CCCCC3)c3ccc(OC)cc3)c(OC)cc(OC)c12 (stereo not given) -3.75%
C[C@@]12C(=O)N(c3ccc(F)cc3)C(=O)N1[C@@H]1c3ccccc3OC[C@@H]1[C@H]2c1ccccc1 6.7%
COc1cccc2c1c(NC(=O)c1cc(C)on1)nn2C 2.09%
COc1cccc2c1c(NC(=O)Nc1ccc(F)cc1F)nn2C 1.98%
CC(=O)Nc1ccc(NC(=O)C2CCC(N3C(=O)C4C5C=CC(C6CC56)C4C3=O)CC2)cc1 (stereo not given) 1.77%
CC(C(=O)N1CCCC1)N1CCN(S(=O)(=O)c2ccc(C(C)(C)C)cc2)CC1 (stereo not given) 0.2%
Cc1ccc(CSCC(=O)Nc2ccccc2F)cc1 0.6%
Cc1c(NC(=O)CSCc2ccccc2)cccc1C(=O)O -0.3%
O=C(CSc1nc2ccccc2s1)N/N=C/c1ccco1 0.58%
Cn1cccc1Cc1nnc(SCC(=O)Nc2ccc3c(c2)OCCO3)n1-c1ccc(F)cc1 0.23%
Cc1ccc(C(=O)N[C@H](C(=O)OCC(=O)Nc2cccc(S(N)(=O)=O)c2)C(C)C)cc1 -0.34%
O=C(NC1CCCCC1)c1ccc(N2CCCC2=O)cc1 2.08%
Cn1ncc(Br)c1C(=O)N1CCOCC1 3.84%
CC1CCN(C(=O)COc2ccccc2F)CC1 4.04%
O=C(CNC(=O)c1ccccc1F)NCCOc1ccccc1Cl 0.24%
O=C(NCCOc1ccccc1Cl)C(=O)NCCOc1ccccc1Cl 3.63%
COC(=O)c1cc(S(=O)(=O)N2CCC(C)CC2)ccc1F 0.31%
CCN1C(=O)[C@H]2[C@@H](c3ccc(C)cc3)N3C(=O)N(c4cccc(Cl)c4)C(=O)[C@@]3(CC(C)C)[C@H]2C1=O 3.11%
N#Cc1ccc(CSc2nnc(-c3cccnc3)n2-c2ccccc2)cc1 0.49%
Cc1ccc2c(C)c(C(=O)N3CCN(c4cnccn4)CC3)oc2c1C 16.7%
Cc1ccc2c(C)c(C(=O)N3CCN(Cc4ccccn4)CC3)oc2c1C 1.72%
CC(C)N(CCO)Cc1nc(C(c2ccccc2)c2ccccc2)no1 -0.29%
Cc1c(C(=O)NCC2CCCO2)oc2ccc(Br)cc12 (stereo not given) 3.18%
O=C(NCc1ccccc1)c1ccc(NC(=O)C2CCCO2)cc1 (stereo not given) 0.29%
O=C1CN(C(=O)CSc2nc3ccccc3c(=O)n2Cc2ccc(F)cc2)c2ccccc2N1 16.3%
Cc1ccc(-n2c(SCC(=O)N3CC(=O)Nc4ccccc43)nc3ccccc3c2=O)cc1 3.64%
O=C(COC(=O)CNC(=O)c1ccc(Cl)cc1)NC1CCCCCC1 -0.18%
CCOCCCNC(=O)C1CCCN1C(=O)NC1CCCCC1 (stereo not given) 1.83%
CCOC(=O)N/N=C(\C)c1cccs1 -0.75%
Nc1ccc(-c2nc3ccccc3o2)cc1 2.51%
Nc1ccc(-c2nc3ccccc3[nH]2)cc1 -0.76%
Cc1ccc(S(=O)(=O)Nc2ccc3nc(-c4cccn4C)[nH]c3c2)cc1 2.21%
O=C(Nc1ccc(S(=O)(=O)Nc2nccs2)cc1)C1CCCCC1 1.14%
O=C(NC(=S)Nc1ccc(S(=O)(=O)Nc2nccs2)cc1)C1CC1 -0.1%
O=C(c1cccc(N2C(=O)C3C4C=CC(C4)C3C2=O)c1)N1CCN(c2ccccc2F)CC1 (stereo not given) 1.69%
O=C(c1cccc(N2C(=O)C3C4C=CC(C4)C3C2=O)c1)N1CCN(c2ccccc2)CC1 (stereo not given) 3.62%
Cc1ccc(S(=O)(=O)NCCC(=O)NCC(c2ccc(F)cc2)N2CCOCC2)cc1 (stereo not given) -0.75%
COc1ccc(CNC(=S)Nc2cccc(OC)c2)cc1 0.93%
CCOc1cc(S(=O)(=O)N(CC)CC)ccc1Br 0.38%
COc1ccccc1CNC(=O)CN(C)S(=O)(=O)c1ccc(Br)s1 3.3%
